Screens from PubChem BioAssay.
An excerpt weighted towards active compounds, which were near 2.4% of everything screened.
NSD2 HMT inh = inhibitors of human histone methyltransferase NSD2; O96028; NSD2 peptide methylation, AlphaScreen, 120 min; inhibition, % at 12.5 µM; 310,000 compounds, 0.54% hits; AID 743445
Dyrk1A ADPGlo = blocks rat Dyrk1A kinase activity | AID 504441 | 310,000 compounds, 0.43% hits | inhibition, % at 12.5 µM | Q63470 | ADP-Glo luminescence, NFATc1 peptide;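 also: plate controls were vehicle with enzyme for no effect and no enzyme for full effect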
GSIS activator = GLuc luminescence reporter in INS-1E cells, primary screen for activators of glucose-dependent secretion of insulin. INS-1E GLuc reporter insulin secretion, 2-3 h. activation, % at 16.6 µM. 370,000 compounds, 0.61% hits. AID 743287;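 active = lowest replicate activation of at least 40%, so every replicate reaches that level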;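 also: 0% = median of neutral control wells and 100% = median of IBMX positive control wells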
Wnt bcat act = Wnt/beta-catenin pathway activation. activation, % at 9.35 µM. Wnt/beta-catenin reporter cell assay, activator, plate reader. 300,000 compounds, 1.2% hits; in the data active = activation above about 30%, passing the limit was not always enough; inconclusive = no clear call, values can overlap the other calls;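 also: 0% = neutral control wells and 100% = positive control wells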
MITF act = increases MITF-driven TRPM1 promoter luciferase signal; SK-MEL-5 TRPM1-promoter luciferase, 24 h; % of positive control, neutral wells = 0; activation, % at 12.5 µM; 300,000 compounds, 0.75% hits;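 active = mean activation of at least 80% with every replicate also reaching 80%; inconclusive = mean reaches 80% but some replicate falls short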;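 also: 0% = neutral control wells and 100% = parthenolide positive control wells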
miR-122 sensor = blocks miR-122 activity in Huh7 sensor cells; Huh7 miR-122 Renilla luciferase sensor, 48 h; neutral wells = 0, positive control = 100; activation (reporter increase), % at 12.5 µM; 340,000 compounds, 0.3% hits;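 active = mean replicate activation score at least 90 and every replicate individually at or above 90; inconclusive = only one of the two criteria met; inactive = neither criterion met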;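 also: higher luciferase means less miR-122 activity so hits act as miR-122 inhibitors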
Numbers without * were called inactive; ? = inconclusive; nt = no result shown; [ ] = remark or other dose. Rule as the data show it, unless noted: active = inhibition above about 50%; inactive = the rest.

SMILES	NSD2 HMT inh	Dyrk1A ADPGlo	GSIS activator	Wnt bcat act	MITF act	miR-122 sensor
CCc1cc(C(=O)NNC(=S)Nc2cccc(C)c2)cs1	-2.1	-1.6	nt	38.9*	nt	-1.7
Cc1ccc(C)c(NC(=S)c2ccc3ccccc3n2)c1	-0.9	-5.7	-5.3	21.8	43.7	7.7
O=c1c2ccc(F)cc2sn1-c1ccccc1	nt	nt	127.6*	-1.8	nt	-3.9
FC(F)(F)c1cc(CCN2CCNC[C@@H]2Cc2ccccc2)cc(C(F)(F)F)c1	nt	6.8	191.1*	-3.1	-79.6	nt
C[C@H](CO)N1C[C@H](C)[C@H](CN(C)C(=O)Nc2ccccc2)OCCCC[C@H](C)Oc2ccc(NC(=O)Cc3ccccc3)cc2C1=O	nt	nt	-11.4	nt	nt	-0.6[16.7 µM]
O=S(=O)(NC1CCCCC1)c1cccc(-c2nnc(-c3ccccc3)o2)c1	0.6	-0.1	nt	-2.2	2.0	100.4*
CCOC(=O)c1ccc(NC(=O)c2nc[nH]c2C(=O)N[C@H](C)CO)cc1	nt	nt	55.8*	-1.3	nt	3.6
C/C(N)=C(/C#N)C(=O)CSc1nnc(Nc2ccccc2)s1	1.0	-0.9	-4.3	38.8*	53.6	nt
C[C@@H]1CN([C@@H](C)CO)S(=O)(=O)c2ccc(-c3ccc(C#N)cc3)cc2O[C@@H]1CN(C)C	nt	nt	25.9	nt	nt	-2.2[16.7 µM]
CC(C)NC(=O)Nc1ccc2c(c1)C(=O)N([C@@H](C)CO)C[C@H](C)[C@@H](CN(C)Cc1ccc(-c3ccccc3)cc1)O2	nt	nt	-16.4	nt	nt	2.5[16.7 µM]
Cc1cccc(N=Nc2cnc(N)s2)c1	nt	5.1	-1.3	34.7*	67.5	-5.2
Cc1ccc(NC(=O)Nc2ccc3c(c2)OCO3)nc1	0.3	-2.1	4.5	?	130.2*	-13.5
COC(=O)C1=C(C)NC2=C(C(=O)CC(c3cccs3)C2)C1c1ccsc1 (stereo not drawn)	nt	-1.6	nt	nt	nt	16.1
Cc1ccn2cc(-c3cnoc3C)nc2c1	25.4	2.7	nt	-0.1	33.6	-0.6
O=C(Nc1nonc1NC(=O)c1cccs1)c1cccs1	-1.0	-1.1	132.6*	-1.0	-11.8	nt
CCOC(=O)c1ccc(NC(=O)Nc2ccccn2)cc1	-2.0	-6.7	16.2	14.7	101.6*	-4.0
CC(=O)N(C)c1ccc(NC(=O)c2ccco2)cc1	nt	5.1	nt	35.0*	35.1	12.5
C/C=C/c1ccc2c(c1)O[C@@H](CN(C)C(=O)CC)[C@@H](C)CN([C@H](C)CO)S2(=O)=O	nt	nt	21.8	nt	nt	-0.3[16.7 µM]
COc1ccc(S(=O)(=O)N(C)C[C@@H]2Oc3ccc(NC(=O)Nc4ccc(F)cc4)cc3C(=O)N([C@@H](C)CO)C[C@H]2C)cc1	nt	nt	-19.1	nt	nt	1.9[16.7 µM]
CCCCN(CCCC)S(=O)(=O)c1ccc(NS(=O)(=O)c2ccc(NC(C)=O)cc2)cc1	0.1	3.6	-15.5	-2.9	11.2	-5.0
O=C(Cn1[nH]c(=O)c2ccccc2c1=O)OCC(=O)c1ccc(F)cc1	15.3	10.5	52.6*	-0.1	10.5	nt
C[C@H](CO)N1C[C@H](C)[C@@H](CN(C)C(=O)Nc2ccc(N3CCCCC3)cc2)OCc2cn(nn2)CCCC1=O	nt	nt	-3.0	nt	nt	0.6[16.7 µM]
CC(Sc1ccccc1F)C(=O)Nc1ccc2c(c1)OCCO2 (stereo not drawn)	-0.3	nt	-0.9	45.1*	89.2*	-0.4
CN(CC(=O)Nc1cccc(F)c1)C(=O)CCNC(=O)c1ccc(Br)cc1	-0.4	-3.3	-11.0	5.4	12.6	3.3
CC(=O)Nc1ccc2c(c1)C(=O)N(C)C[C@@H](C)[C@@H](CN(C)C(=O)OC(C)(C)C)O2	nt	nt	33.7	nt	nt	nt
SMILES	NSD2 HMT inh	Dyrk1A ADPGlo	GSIS activator	Wnt bcat act	MITF act	miR-122 sensor
CCC(=O)N1CC(=O)N2[C@H](CO)[C@H](c3ccc(-c4cccnc4)cc3)[C@@H]2C1	nt	nt	13.2	nt	nt	nt
C[C@H](CO)N1C[C@H](C)[C@@H](CN(C)S(=O)(=O)c2ccc(Cl)cc2)Oc2ccc(NS(=O)(=O)c3cn(C)cn3)cc2CC1=O	nt	nt	14.7	nt	nt	-4.6[16.7 µM]
S=C(c1ccc(-c2cccc(Cl)c2)o1)N1CCCCC1	7.1	nt	-5.4	40.2*	93.4*	nt
CCCCCCC(=O)N(O)C1CC(=O)N(c2ccc(C)cc2)C1=O (stereo not drawn)	1.2	0.4	nt	7.2	-13.0	-1.2
COc1ccc(/C=C/C(=O)NC(=S)Nc2ccccc2)cc1OC	1.0	-0.5	14.8	1.3	3.4	-7.4
CC1CCc2nc(N)c(C#N)c(-c3ccncc3)c2C1 (stereo not drawn)	nt	-3.8	77.7*	nt	nt	3.2
CCCCNC(=O)N(O)C1N(/N=C/c2ccccc2F)C(=S)SC1(C)C (stereo not drawn)	-0.2	-1.5	-12.7	-1.9	nt	116.0*
O=C(O)C[C@H]1c2cc(C(F)(F)F)ccc2S(=O)(=O)N1C1CCCC1	nt	3.9	-4.4	1.4	7.5	6.2
Cc1noc(C)c1NC(=O)Nc1ccc2c(c1)C(=O)N([C@H](C)CO)C[C@H](C)[C@H](CN(C)C(=O)C1CCCCC1)OCCCC[C@H](C)O2	nt	nt	-5.1	nt	nt	1.7[16.7 µM]
CC(C)c1ccc(OCc2ccc(C(=O)N(C)C)o2)cc1	2.3	-4.0	-29.0	45.4*	91.4*	nt
CC(C)(C)[S@](=O)N1Cc2cc(C(=O)O)nc(-c3cccc(-c4cccc(F)c4)c3)c2[C@@H]1CCO	nt	nt	-3.5	nt	nt	nt
O=C(NN1C(=O)/C(=C/C=C/c2ccco2)SC1=S)c1ccccc1O	nt	0.3	11.7	-1.2	-2.3	18.5
CC(=O)Nc1nnc(COc2ccc(Cl)cc2)s1	-2.3	1.0	5.8	-1.4	100.1*	3.1
CC(C)NC(=O)Nc1cccc2c1O[C@H](CN(C)Cc1ccncc1)[C@H](C)CN([C@H](C)CO)C2=O	nt	nt	19.0	nt	nt	4.8[16.7 µM]
Cc1ccc(-c2nc3ccc(Cl)cn3c2Cc2cccc(Cl)c2)cc1	nt	nt	nt	46.3*	nt	-3.6
CCN1CCN(Cc2ccc(NC(=O)c3cccc(-c4ccc5nc(NC(=O)C6CC6)sc5n4)c3)cc2C(F)(F)F)CC1	nt	nt	143.1*	-2.5	nt	nt
Cc1cc(C)nc(NC(=O)/C=C/c2ccccc2Cl)n1	-1.7	3.6	nt	nt	16.4	16.7
CC(C)(C)c1ccc(/C=C/C(=O)Nc2cccnc2)cc1	-1.4	10.1	-34.3	31.0*	108.5*	nt
CC(C)(C)c1nnc(NC(=O)COc2ccc3c(c2)OCO3)s1	-1.2	6.0	-3.8	-2.1	85.0*	nt
COc1ccc(-c2cc3ccc(F)cc3cn2)cc1	nt	-13.7	-3.0	?	54.6	9.7
O=C(CSc1ccccc1)Nc1ccc2c(c1)OCO2	3.5	2.1	1.0	23.5	89.2*	-9.6
COc1ccc(-c2ccc3n(c2=O)C[C@@H]2[C@@H](CO)[C@H](C(=O)N(C)C)[C@H]3N2Cc2ccncc2)cc1	nt	nt	12.9	nt	nt	4.3[16.7 µM]
COc1ccc(NC(=S)NC(=NS(=O)(=O)c2ccc(Cl)cc2)c2ccccc2)cc1	2.7	-1.6	nt	12.9	56.7	nt
CO[C@@H]1CN(C)C(=O)c2ccc(NS(=O)(=O)c3ccc(C)cc3)cc2OC[C@H](C)N(Cc2nccs2)C[C@@H]1C	nt	nt	-14.5	nt	nt	nt
COc1ccc(S(=O)(=O)N(C)C[C@H]2Oc3ccc(NC(=O)Cc4ccccc4)cc3CC(=O)N([C@H](C)CO)C[C@@H]2C)cc1	nt	nt	nt	nt	nt	-5.1[16.7 µM]
c1ccc2c(c1)ccc1nnnn12	7.6	nt	-7.4	-1.5	4.0	168.2*
